# From ChEMBL document CHEMBL3988442, “University of Dundee, Small-Polar-MMV Screening Library” (2021)
# The whole screen tested about 66,000 compounds, of which about 960 (1.5%) showed an effect of 50% or more. This is one part of a sample in which strong results are shown more often than they occur.
# Tested on: Trypanosoma brucei
# Experiment: Trypanosoma brucei 72 hour study
# Type: functional, organism-based
# Set-up: scale not given: in the data most compounds retested in dose-response had high values
compound,measurement,setting,value
Fc1cccc(Oc2ccc(CNCC3CNc4ccnn4C3)cn2)c1 (configuration not stated),Percent Effect,"30 µM, 30.03 µM",11.44%
COc1ccc(CNCC2CNc3cc(C)nn3C2)cn1 (configuration not stated),Percent Effect,"30.3 µM, […]",11.94%
Fc1ccc(Oc2ccc(CNCC3CNc4ccnn4C3)cn2)cc1 (configuration not stated),Percent Effect,"30.3 µM, […]",22.41%
same,Percent Effect,"10 mM, 10 mM as filed; unlikely as a test dose",-33.28%
Cc1cc2n(n1)CC(CNCc1ccc(-n3cccn3)nc1)CN2 (configuration not stated),Percent Effect,"30 µM, 30.03 µM",-7.458%
c1cc(CNCC2CNc3ccnn3C2)cc(OC2CCCC2)n1 (configuration not stated),Percent Effect,"30.3 µM, […]",16.86%
COCCOc1ccc(CNCC2CNc3cc(C)nn3C2)cn1 (configuration not stated),Percent Effect,"30.3 µM, […]",6.502%
Cc1cc2n(n1)CC(CNCc1ccc(OCC3CC3)nc1)CN2 (configuration not stated),Percent Effect,"30.3 µM, […]",69.29%
same,Percent Effect,"10 mM, 10 mM as filed; unlikely as a test dose",-5.536%
c1cc2n(n1)CC(CNCc1ccc(OC3CCCCC3)nc1)CN2 (configuration not stated),Percent Effect,"30 µM, 30.03 µM",28.54%
c1ccc(Oc2ccc(CNCC3CNc4ccnn4C3)cn2)cc1 (configuration not stated),Percent Effect,"30.3 µM, […]",59.34%
same,Percent Effect,"10 mM, 10 mM as filed; unlikely as a test dose",-30.66%
Cc1cc2n(n1)CC(CNCc1ccc(Oc3ccccc3)nc1)CN2 (configuration not stated),Percent Effect,"30.3 µM, […]",53.59%
c1cc2n(n1)CC(CNCc1ccc(OC3CCCC3)nc1)CN2 (configuration not stated),Percent Effect,"30.3 µM, […]",80.85%
same,Percent Effect,"10 mM, 10 mM as filed; unlikely as a test dose",9.3%
Cc1ccc(CNCC2CNc3cc(C)nn3C2)cn1 (configuration not stated),Percent Effect,"30.3 µM, […]",-20.04%
O=C(Nc1cccn(Cc2ccc(F)cc2)c1=O)c1csnn1,Percent Effect,"30 µM, 30.03 µM",-24.79%
CN(C(=O)Cc1ccccc1Cl)C1CCN(c2ccccn2)CC1,Percent Effect,10 µM,-27.72%
same,Percent Effect,"30.3 µM, […]",20.76%
Cn1cc(C(O)CNC(=O)c2ccc(F)cc2Cl)cn1 (configuration not stated),Percent Effect,"30 µM, 30.03 µM",3.538%
CCN1Cc2nc(OC)c(CNC(=O)CCC3CCCC3)cc2C1=O,Percent Effect,"30 µM, 30.03 µM",-13.67%
O=C(C1CC=CC1)N1C[C@@H](OCc2cccnc2)[C@H]2OCCC[C@H]21.O=C(O)C(F)(F)F,Percent Effect,"30 µM, 30.03 µM",39.05%
CCc1nccn1-c1cncc(C2CCCN2)n1.Cl (configuration not stated),Percent Effect,"30.3 µM, […]",-8.115%
N#Cc1cccc(CN2Cc3nccn3CC(CN3CCCC3)C2)c1.O=C(O)C(F)(F)F.O=C(O)C(F)(F)F (configuration not stated),Percent Effect,"30 µM, 30.03 µM",-41.66%
Cc1cc(N2CCC(CC(N)=O)CC2)nc(-c2ccncc2)n1,Percent Effect,"30.3 µM, […]",0.7336%
Cc1cc(N2CCC(Cc3ccccc3)CC2)nc(-c2ccncc2)n1,Percent Effect,"30.3 µM, […]",99.65%
CC(=O)NCC1CCN(c2cc(C)nc(-c3ccncc3)n2)CC1,Percent Effect,10 µM,-42.73%
Cc1ccc(C(=O)N2CCC3(CC2)CC(N2CCCC2)C3)cc1.O=C(O)C(F)(F)F,Percent Effect,"30.3 µM, […]",-4.803%
Cc1ccc(N2CCC3(CN(Cc4cccs4)CCC3(F)F)C2)nn1.O=C(O)C(F)(F)F (configuration not stated),Percent Effect,"30.3 µM, […]",-34.83%
Cc1ccc(CN2CCn3c(C(=O)N(C)C)cnc3C2)cc1.O=C(O)C(F)(F)F,Percent Effect,"30.3 µM, […]",-165%
Cl.Cn1cc([C@@H]2CN(S(=O)(=O)c3cccnc3)C[C@H]2N)c2ccncc21,Percent Effect,"30.3 µM, […]",-9.979%
Cl.Cn1cc([C@@H]2CN(S(C)(=O)=O)C[C@H]2N)c2ccncc21,Percent Effect,"30.3 µM, […]",-16.68%
Cl.Cn1cc([C@@H]2CN(S(=O)(=O)c3ccccc3F)C[C@H]2N)c2ccncc21,Percent Effect,"30.3 µM, […]",53.59%
CC(C)C1CN(S(C)(=O)=O)CCCN1Cc1ccc(F)cc1 (configuration not stated),Percent Effect,"30 µM, 30.03 µM",-25.6%
CCN1CCN2CCCN(S(=O)(=O)c3cccc(F)c3)C2C1=O (configuration not stated),Percent Effect,"30.3 µM, […]",65.65%
O=C(O)c1ccccc1-c1c(-c2ccccc2)ncn1CC1CCCO1 (configuration not stated),Percent Effect,"30 µM, 30.03 µM",-42.19%
CC(C)CCN(CCC(C)C)Cc1nc2c(cnn2C)c(=O)[nH]1,Percent Effect,"30.3 µM, […]",99.67%
CC(=O)Nc1cc(CCC2CCN(C(=O)c3ccccn3)CC2)ccn1,Percent Effect,"30.3 µM, […]",-19.84%
Cc1cc(C)cc(OCC(O)CN2CCN(c3nccs3)CC2)c1 (configuration not stated),Percent Effect,"30 µM, 30.03 µM",-27.85%
COc1cc(C(=O)N(Cc2ccco2)C2CC2)cc2c1OCCO2,Percent Effect,"30 µM, 30.03 µM",51.93%
CCSc1cncc(N2CCC(C(=O)NC(C)C(C)C)CC2)n1 (configuration not stated),Percent Effect,"30.3 µM, […]",8.608%
C[C@@]1(O)CCN(Cc2cc[nH]n2)C[C@H]1Oc1cccc(F)c1,Percent Effect,"30.3 µM, […]",13.98%
Cc1cc(CN2CCC(CNS(=O)(=O)c3ccccc3F)CC2)c(C)o1,Percent Effect,"30.3 µM, […]",3.502%
CCNc1nc(-c2cccnc2)c(-c2ccnc(NCCO)n2)s1,Percent Effect,"30.3 µM, […]",9.967%
Cc1ncc(CN2CCCC(O)(c3ccc(F)cc3)CC2)n1C.O=C(O)CC(O)(CC(=O)O)C(=O)O (configuration not stated),Percent Effect,"30.3 µM, […]",5.795%
CN(C)c1ncc(-c2ccc(F)cc2)c(C2CNCCO2)n1.Cl (configuration not stated),Percent Effect,"30.3 µM, […]",29.73%
CN1CCN(S(=O)(=O)c2cccnc2)c2cnccc21,Percent Effect,"30.3 µM, […]",-3.164%
CCOc1cc([C@@H]2N[C@H](c3nccs3)Cc3ccsc32)ccc1OC,Percent Effect,"30.3 µM, […]",9.707%
O=C(c1cc[nH]n1)N1CCCC(c2cc(C(F)(F)F)[nH]n2)C1 (configuration not stated),Percent Effect,"30.3 µM, […]",17.05%
Cc1ccc(CN2CCC3(CC2)CC(c2cccnc2)C(=O)N3C)o1.O=C(O)C(F)(F)F.O=C(O)C(F)(F)F (configuration not stated),Percent Effect,"30.3 µM, […]",-49.66%
Cc1noc(CNC(=O)NCCOc2ccc(Cl)cc2)n1,Percent Effect,"30 µM, 30.03 µM",-8.016%
O=C(Nc1cccnc1)C1Cc2nc(-c3ccsc3)sc2N1CC1CC1.O=C(O)C(F)(F)F (configuration not stated),Percent Effect,"30.3 µM, […]",60.89%
Cc1ccccc1SC1CCN(C(=O)C2CNC(=O)N2)CC1 (configuration not stated),Percent Effect,"30.3 µM, […]",-1.493%
CC(=O)N1CCC[C@@H](NCc2c[nH]c3ccccc23)[C@@H]1c1ccc(C)s1.Cl,Percent Effect,"30.3 µM, […]",-17.97%
Cl.c1cc(CC2CCCNC2)nc(NCCc2cnccn2)c1 (configuration not stated),Percent Effect,"30.3 µM, […]",-1.325%
CNc1cc(C)nc(N2C[C@@H](C(=O)O)[C@H](C3CC3)C2)n1,Percent Effect,"30 µM, 30.03 µM",-4.016%
Cc1occc1C(=O)N1CCn2c(COCC3CC3)cnc2C1C (configuration not stated),Percent Effect,"30 µM, 30.03 µM",51.37%
CN(C)CCCNC(=O)c1cnc(Cc2ccc(F)cc2)s1,Percent Effect,"30 µM, 30.03 µM",52.82%
O=C(N1CCCC1)N1C[C@H]2CCC[C@@]2(COCc2ccccn2)C1.O=C(O)C(F)(F)F,Percent Effect,"30.3 µM, […]",8.939%
CCNC(=O)c1cnc(Cc2ccc(F)cc2)s1,Percent Effect,"30 µM, 30.03 µM",3.769%
COc1ccc(Cn2c(C3CCNCC3)cc3cccnc32)cc1.Cl,Percent Effect,"30.3 µM, […]",99.58%
Cc1cc(-c2cnc(NCc3cccnc3)nc2C(C)(C)C)on1,Percent Effect,"30 µM, 30.03 µM",25.28%
CN(C)c1ncc(C2Nc3cc(Cl)ccc3C3=NCCCN32)cn1.Cl (configuration not stated),Percent Effect,"30.3 µM, […]",62.93%
Cc1ncc(C(=O)NCCOc2ccccc2F)c(C)n1,Percent Effect,"30 µM, 30.03 µM",-71.35%
c1ccc(-c2nc3c(c(NCc4nnc5n4CCC5)n2)CCNC3)cc1,Percent Effect,"30.3 µM, […]",7.408%
O=C(NC1CC1)C1=CC2(CCN(CCO)CC2)c2ccccc21.O=C(O)C(F)(F)F,Percent Effect,"30.3 µM, […]",-19.93%
O=C(Cc1ccsc1)NCC1OCCc2cn(CC3CC3)nc21 (configuration not stated),Percent Effect,"30 µM, 30.03 µM",10.27%
O=C1CCC2(CCN(Cc3cscn3)CC2)CN1[C@H]1CC[C@H](O)CC1,Percent Effect,"30 µM, 30.03 µM",-1.213%
Cc1cc(C)c(CNC(=O)NCc2ccc(F)c(C)c2)c(=O)[nH]1,Percent Effect,"30.3 µM, […]",-14.44%
Fc1cccc(N2CCCC3(CN(Cc4ccco4)CCO3)C2)c1.O=C(O)C(F)(F)F.O=C(O)C(F)(F)F (configuration not stated),Percent Effect,"30.3 µM, […]",99.09%
Cc1cc(C2CCCN2Cc2ccn(C)c(=O)c2)on1 (configuration not stated),Percent Effect,"30.3 µM, […]",6.831%
Cc1nn(C)c2nc(-c3ccccn3)nc(NCCC3CCCN3C)c12 (configuration not stated),Percent Effect,"30 µM, 30.03 µM",-75.32%
Cc1c(Br)cc2c(c1C)OCC(N(C)C)C2=O (configuration not stated),Percent Effect,"30.3 µM, […]",0.8254%
COc1cc(OC)c(C2Nc3cc(Cl)ccc3C3=NCCN32)cc1OC (configuration not stated),Percent Effect,"30 µM, 30.03 µM",4.882%
CC(CC(=O)N1CCN(c2cnccn2)CC1)c1ccc(F)cc1 (configuration not stated),Percent Effect,"30 µM, 30.03 µM",-67.22%
CN(C)c1nc2c(c(N3CCc4ccccc4C3)n1)CCNC2,Percent Effect,"30 µM, 30.03 µM",100.4%
CN(Cc1cccnc1)[C@@H]1CN(C(=O)NC2CC2)[C@@H]2CCCO[C@H]12.O=C(O)C(F)(F)F.O=C(O)C(F)(F)F,Percent Effect,"30.3 µM, […]",-11.25%
COc1ccc(F)c(-c2ncccc2C(=O)N2C[C@H]3CC[C@@H]2C3)c1,Percent Effect,"30 µM, 30.03 µM",-6.323%
Cn1c(CN2CCN(CC3CCCO3)CC2)nc2ccccc21 (configuration not stated),Percent Effect,"30.3 µM, […]",-39.6%
CC(c1cn2ncsc2n1)N1Cc2ncccc2C1=O (configuration not stated),Percent Effect,"30.3 µM, […]",6.941%
CCCC(=O)N(C)Cc1nc(N2CCCC2)ncc1-c1ccncc1.Cl,Percent Effect,"30.3 µM, […]",24.09%
Cc1noc(C(C)N2CCN(CCC(=O)N3CCOCC3)CC2)n1 (configuration not stated),Percent Effect,"30 µM, 30.03 µM",-18.56%
CCOCC(=O)N1C[C@@H]2COC[C@]2(c2nc(C)no2)C1,Percent Effect,"30.3 µM, […]",-76.29%
Cc1cc(C(F)(F)F)nn1CC(C)C(=O)Nc1ccccn1 (configuration not stated),Percent Effect,"30.3 µM, […]",13.6%
CCN1CCN2CCCN(S(=O)(=O)c3ccc(C)cc3C)C2C1=O (configuration not stated),Percent Effect,"30.3 µM, […]",8.732%
CN(Cc1ccc(N(C)C)cc1)C(=O)CSc1ccc(Br)cc1,Percent Effect,"30.3 µM, […]",12.7%
CC(C)CN1CCc2c(CN(C)Cc3ccco3)cncc2C1.Cl.Cl.Cl,Percent Effect,"30.3 µM, […]",-2.843%
O=C(CN1CC(c2nc(C3CC3)no2)C1)N1CCOCC1.O=C(O)C(=O)O,Percent Effect,"30 µM, 30.03 µM",47.84%
C/N=C1\c2cc3cc(OC)ccc3n2CCN1Cc1ccccc1.O=C(O)C(F)(F)F,Percent Effect,"30 µM, 30.03 µM",28.46%
Cc1ccc(CNCc2cccc3cn[nH]c23)c(OC2CCOC2)c1 (configuration not stated),Percent Effect,"30 µM, 30.03 µM",-32.61%
CN1CC(=O)N(c2ccccc2)CC12CCN(C(=O)c1ccnnc1)C2.O=C(O)C(F)(F)F (configuration not stated),Percent Effect,"30.3 µM, […]",-13.49%
Cc1cnc(N)c(C(=O)C2CCN(C(=O)c3ccccc3F)CC2)c1,Percent Effect,"30 µM, 30.03 µM",31.22%
Cc1ccoc1C(=O)N1C[C@H]2CCC[C@@]2(COCc2ccncc2)C1.O=C(O)C(F)(F)F,Percent Effect,"30 µM, 30.03 µM",58.51%
Cc1cc(O)c(OCC(=O)/N=c2\[nH]c(C)cs2)cn1,Percent Effect,"30 µM, 30.03 µM",-14.8%
Cc1cccc(CN2C(=O)CCC23CCN(C(=O)NC(C)C)CC3)n1.O=C(O)C(F)(F)F,Percent Effect,"30.3 µM, […]",-47.32%
COc1cccc(CN2C[C@H]3CCNCC[C@H]3S2(=O)=O)c1,Percent Effect,"30.3 µM, […]",-73.82%
Cc1ccc(C2COCCN2C(=O)c2ccc(N(C)C)cc2)o1 (configuration not stated),Percent Effect,"30 µM, 30.03 µM",5.525%
